Compound activity as filed in PubChem.
GPR151 ag: human GPR151 activation; Q8TDV0; PathHunter beta-arrestin GPR151 cells, luminescence; activation, % at 11.2 µM; 650,000 tested, 1% active; in the data active = activation above about 4.9%;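 also: 0% = median of compound wells and 100% = cells with positive control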
FBW7 activator: activators of human E3 ligase FBW7; 650,000 tested, 0.13% active; Q969H0; normalized activity (activation), % at 26.1 µM; AlphaScreen FBW7–phospho-cyclin E peptide binding, activator screen; in the data active = normalized activity above about 1.9%;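 also: purified mutant Fbw7 with reduced substrate affinity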
MITF primary: blocks human microphthalmia-associated transcription factor; O75030; AlphaScreen MITF homodimerization, bead proximity signal; inhibition, % at 2.6 µM; 650,000 tested, 0.91% active; AID 1259374; in the data active = inhibition above about 50%;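 also: 0% = vehicle wells with protein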
Target sequence (O75030 whole entry, looked up): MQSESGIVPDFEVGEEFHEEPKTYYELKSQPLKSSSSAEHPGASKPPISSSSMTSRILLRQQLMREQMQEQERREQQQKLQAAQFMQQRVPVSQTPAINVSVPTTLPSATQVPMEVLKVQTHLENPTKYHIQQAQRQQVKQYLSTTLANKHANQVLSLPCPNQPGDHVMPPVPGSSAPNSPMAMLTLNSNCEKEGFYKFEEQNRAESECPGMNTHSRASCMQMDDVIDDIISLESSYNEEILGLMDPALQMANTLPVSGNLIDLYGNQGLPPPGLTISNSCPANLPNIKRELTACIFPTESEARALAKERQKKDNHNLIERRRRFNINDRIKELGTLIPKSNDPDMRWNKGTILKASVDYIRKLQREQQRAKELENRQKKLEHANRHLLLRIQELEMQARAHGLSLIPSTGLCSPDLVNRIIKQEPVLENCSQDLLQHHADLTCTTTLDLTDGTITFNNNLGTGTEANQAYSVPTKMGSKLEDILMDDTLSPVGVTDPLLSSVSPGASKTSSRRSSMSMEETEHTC
TEAD-YAP inh: TEAD-YAP interaction inhibition. HEK-TIYL cells, TEAD-Gal4/YAP UAS-luciferase luminescence. inhibition, % at 9.12 µM. 640,000 tested, 1.4% active. AID 1259422; in the data active = inhibition above about 32%;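 also: 0% = median of test compound wells and 100% = reference inhibitor wells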
* marks the source's active call; other numbers are inactive results. Hits are enriched below; roughly 3.4% of the tested compounds scored in any of these assays.

SMILES	GPR151 ag	FBW7 activator	MITF primary	TEAD-YAP inh
CCOCCn1ccc2c(OCC(=O)Nc3ccc(F)cc3F)cccc2c1=O	2	0	6	4
CCOC(=O)c1c(NC(=O)/C=C/C(=O)O)sc(C)c1-c1ccc(Cl)cc1	0	0	10	41*
COc1ccccc1NCN1C(=O)c2ccc(Br)cc2C1=O	-2	0	16	11
CN(C)/C=C1/S/C(=N/S(=O)(=O)c2ccccc2)N(C2CCCCC2)C1=O	-1	2.5*	3	-7
O=C(Nc1ccc(-c2nc3ccccc3s2)cc1)C(F)(F)F	-7	0	0	67*
CSc1ccccc1Nc1ncnc2c1cnn2-c1cccc(C)c1	0	0	-11	60*
COc1ccc(-c2cncc3ccc(C(=O)N[C@H](C)c4ccccc4)nc23)cc1	1	1	15	61*
CCC(CC)CN1CCC2(CC1)CC2C(=O)N1CCCN(C)CC1 (stereo not given)	-1	0	-15	-3
COc1cccc(-n2c(O)c(C=NCC3CCCO3)c(=O)[nH]c2=O)c1 (stereo not given)	1	0	-6	6
CCCNc1cc(Nc2ccccn2)nc(N)n1	-1	0	-9	34*
CC(=O)Nc1ccc2nc(SCC(=O)NCc3ccccc3)sc2c1	-2	0	19	38*
O=C(CCc1nnc(-c2ccsc2)o1)NCCOc1cccnc1	0	0	-1	4
COc1ccc2c(c1)O/C(=C\c1ccc(OC(C)=O)c(OC)c1)C2=O	3	0	-11	43*
c1cn(-c2ccc(Nc3nc(Nc4ccc5c(c4)OCO5)c4ncn(-c5ccsc5)c4n3)cc2)cn1	-1	0	13	53*
O=C1CN(C(=O)COC(=O)c2ccc([N+](=O)[O-])o2)c2ccccc2N1	-1	0	-7	6
COc1cc(OC)nc(CSc2ccc(NC(=O)CCl)cc2)n1	-1	0	8	36*
CCOc1ccc(NC(=O)C2=C(C)NC(=O)NC2c2cccc(Cl)c2)cc1 (stereo not given)	-1	0	13	-3
Cc1oc(-c2ccccc2Cl)nc1CSCC(=O)NC1CCCC1	2	0	6	-4
O=C(CCl)Nn1c(-c2cccs2)nc2sc3c(c2c1=O)CCCC3	5	0	5	6
Oc1c(C(Nc2ccc(Cl)cc2)c2ccccn2)ccc2cccnc12 (stereo not given)	0	-2	69*	16
CCOC(=O)c1cnc2c(OC)cccc2c1Nc1ccc(OC)cc1OC	1	0	-12	53*
CCOC(=O)c1ccccc1N1C(=O)c2nccnc2C1=O	-1	0	4	3
CC(C)N1CCN(Cc2ccc(OCc3ccccc3)cc2)CC1CCO (stereo not given)	-1	0	9	-3
CCC1(C)Cc2c(sc3nc(SCc4ccc(Br)cc4)n(-c4ccccc4)c(=O)c23)CO1 (stereo not given)	2	0	-7	-5
CCc1ccc(C2=CC(c3ccccc3F)n3c(nc4ccccc43)N2)cc1 (stereo not given)	-7	0	-6	68*
SMILES	GPR151 ag	FBW7 activator	MITF primary	TEAD-YAP inh
Cc1cnc(Nc2nc3ccccc3n2C)nc1NCc1ccccc1	0	1	10	42*
COc1cc(C#N)ccc1OCC(=O)NC(C)c1ccc(F)cc1 (stereo not given)	1	0	2	2
O=C(O)c1cc2ccccc2c([N+](=O)[O-])c1O	2	1	29	-3
COc1ccc(CNCc2cc(OC)c(OC)c(OC)c2)cc1C	1	0	51*	-1
CC(=O)Nc1ccc(NC(=O)C(C)N(c2ccccc2)S(C)(=O)=O)cc1 (stereo not given)	-1	0	0	-6
CCOc1ccc(NC(=O)c2cccc(OC)c2)c([N+](=O)[O-])c1	-3	0	22	32*
CC(=O)NC(c1ccc2c(c1)OCO2)c1cc(Cl)c2cccnc2c1O (stereo not given)	-1	-1	34	71*
CCC(C)(C(=O)NC1CCCC1)N(Cc1ccco1)C(=O)c1cnccn1 (stereo not given)	0	0	5	10
COc1cccc(C(=O)N/N=C(\C)CC(=O)Nc2ccc(Br)cc2)c1	0	1	9	-1
Cc1ccc(C)c(-c2csc(NC(=O)c3cc([N+](=O)[O-])ccc3Cl)n2)c1	-1	0	10	53*
CCOc1ccccc1C1CC(=O)NC(SCc2ccccc2)=C1C#N (stereo not given)	0	0	4	2
